Source: PubChem
Compounds with a hit are over-represented: about 1.8% of the library has one in this group of screens.
VCAM1 TNFa inh – reduces TNF alpha induced VCAM1 expression in HUVEC; HUVEC TNFa-induced VCAM-1 immunofluorescence, high-content imaging; inhibition, % at 2 µM; actives 0.48% (n = 95,000);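 active means inhibition above the batch mean plus 3 SD, with images confirmed as a hit by eye, cut at about 37% in these data; inconclusive means inhibition above that limit but hit not confirmed in images; inactive means inhibition not above that limit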;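 further: 0% = TNF-stimulated DMSO wells and 100% = unstimulated control wells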
NFkB transloc inh – blocks IL-1B driven NFkB nuclear translocation in HUVEC cells; HUVEC IL-1B NFkB p65 nuclear translocation imaging; actives 0.43% (n = 94,000); inhibition, % at 2 µM;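 active means inhibition above about 30% together with a positive call from visual inspection of the well image, limit read from the data; inconclusive means inhibition above a set limit but visual check negative; inactive means inhibition not above a set limit, visual check negative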;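 further: nuclear over cytoplasmic p65 intensity ratio measured by imaging; 0% = IL-1B stimulated DMSO wells and 100% = unstimulated DMSO wells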
E-sel TNF inh – TNF alpha driven E-selectin expression inhibition; HUVEC TNFa-induced E-selectin immunofluorescence, high content; inhibition, % at 2 µM; actives 0.71% (n = 120,000);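 active means inhibition above the batch mean plus 3 SD, and confirmed as a hit on visual image review, cut at about 43% in these data; inconclusive means passes the inhibition cutoff but fails visual image review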;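 further: 0% = TNF-stimulated DMSO wells and 100% = unstimulated control wells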
HUVEC tox TNFa – HUVEC cytotoxicity counter-screen, TNF alpha stimulated; HUVEC TNFalpha-stimulated, Hoechst cell count, imaging; cell count reduction, % at 2 µM; actives 0.17% (n = 93,000); AID 848;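 active means cell count reduction exceeding the screen mean by over 5 SD, scaled to untreated wells per plate, cut at about 78% in these data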;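 further: cells counted after 24 h of TNF alpha exposure following the 1 h pretreatment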
HUVEC tox IL1B – HUVEC cytotoxicity counter-screen, IL-1B stimulated; HUVEC cell count loss, Hoechst imaging; cell count reduction, % at 2 µM; actives 0.41% (n = 94,000);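 active means cell count reduction more than 3 SD above the screen-wide mean, cut at about 70% in these data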;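 further: normalized per plate to untreated control cells as the no-loss baseline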
IL1B NFkB pot – enhances IL-1B driven NFkB nuclear translocation; activation, % at 2 µM; actives 0.3% (n = 94,000); HUVEC IL-1B NFkB p65 nuclear translocation imaging;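 active means activation above 40%, about the mean plus 3 SD, also judged a hit on visual image review; inconclusive means activation above 40% but not a hit on visual review; inactive means activation not above 40% and no visual hit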;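 further: percent activation is computed from the nuclear over cytoplasmic p65 intensity ratio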
Active calls of the source: *; ? = inconclusive; · = no result given.

SMILES	VCAM1 TNFa inh	NFkB transloc inh	E-sel TNF inh	HUVEC tox TNFa	HUVEC tox IL1B	IL1B NFkB pot
CCN(CC)c1ccc(N2C(=O)/C(=C\c3cccs3)SC2=S)cc1	12	-18	12	-6	-86	18
O=C(COC(=O)C1CCCCC1C(=O)N1CCc2ccccc21)NCc1ccco1 (centres undefined)	·	·	-30	·	·	·
O=C(NCc1ccccc1)c1n[nH]nc1-c1ccccc1O	·	·	58*	·	·	·
CCOC(=O)c1ccc(NC(=O)Cn2ncc(Cl)c(Cl)c2=O)cc1	·	·	100*	·	·	·
CCOc1ccc(OCC)c(NC(=O)C2CCCN(c3nc(C)cc(C)n3)C2)c1 (centres undefined)	·	·	-56	·	·	·
COc1ccc(N2CCN(C(CNC(=O)c3ccco3)c3cccnc3)CC2)cc1 (centres undefined)	-18	-40	·	-44	-12	40*
COc1ccccc1NC(=O)CSc1nnc(CNC(=O)COc2ccc(Cl)cc2)o1	-12	-40	·	-22	-26	40*
Cc1cc(N2CCCCC2)nc(NCc2ccccc2)n1	9	2	72*	-10	9	-2
CCOC(=O)c1c(NC(=O)COC)sc(C)c1C	12	-49	5	7	-25	49*
CCc1nnc(NC(=O)CCC(=O)N2CCCC2)s1	4	-79	6	4	21	79*
NC(=O)c1nc(C2CCCCC2)nc2c1[nH]c(=O)n2-c1ccc(F)cc1	17	-15	25	2	8	15
Cc1ccc2c(c1)C(O)(CC(=O)/C=C/C=C/c1ccccc1)C(=O)N2 (centres undefined)	·	·	2	·	·	·
O=C(c1cnsn1)N1CCN(c2ccccc2)CC1	-28	-4	-8	-5	-18	4
CC(CCc1ccccc1)NC(=O)c1cccnc1 (centres undefined)	11	58*	-12	-4	1	-58
O=C(NCCc1ccccc1)c1ccco1	7	-5	-15	-21	-29	5
COCCCNCCCCOc1ccc(OCc2ccccc2)cc1	·	·	66*	·	·	·
O=C(COc1ccc(/C=N/NC(=O)C(=O)N2CCCCCC2)cc1)Nc1ccccc1Cl	·	·	70*	·	·	·
COc1ccc(C2CC(c3cccs3)=Nc3ccccc3S2)cc1 (centres undefined)	36	-43	10	-5	9	43*
CCNc1nc(N)c(C(=C(C#N)C#N)c2ccccc2)s1	-2	5	20	-4	-8	-5
O=C(c1ccco1)N1CCN(Cc2nc3cc(Cl)ccc3c(=O)[nH]2)CC1	·	·	2	·	·	·
Cn1c2ccc(F)cc2c2ncn(Cc3ccco3)c(=O)c21	-1	32*	-5	-14	-4	-32
COC(=O)c1ccc(C(=O)OC)c(NC(=O)CN(c2ccccc2)S(=O)(=O)N(C)C)c1	·	·	15	·	·	·
Cc1cc(C(=O)N/N=C/c2ccco2)n[nH]1	·	·	-7	·	·	·
O=C(OCn1ncc(Cl)c(Cl)c1=O)c1ccc(C(F)(F)F)cc1	1	41*	1	5	2	-41
Cc1cccc(N(C(=O)c2sc(C)nc2C)C(C(=O)NCc2ccco2)c2ccccc2)c1 (centres undefined)	14	-47	-16	-7	2	47*
SMILES	VCAM1 TNFa inh	NFkB transloc inh	E-sel TNF inh	HUVEC tox TNFa	HUVEC tox IL1B	IL1B NFkB pot
CC(C)(C)NC(=O)CSC(=Nc1ccc(F)cc1)NC#N	14	16	·	-24	-3	-16
COc1ccc(CCNC(=O)C2CC(=O)N(c3ccccc3)C2)cc1OC (centres undefined)	5	4	-2	-40	88*	-4
COc1ccc(OC)c(NC(=O)CSc2nnc(CNC(=O)COc3ccc(Cl)cc3)o2)c1	-29	-2	·	-43	-40	2
COc1ccc(Cl)cc1NC(=O)CC(C)c1ccccc1 (centres undefined)	-5	97*	15	2	80*	-97
CN(c1ccc(C(=O)NCC2CCCO2)cc1)S(C)(=O)=O (centres undefined)	12	-13	65*	-13	-112	13
C=CCN1CCN(C(c2cc(OC)ccc2OC)c2nnnn2CC2CCCO2)CC1 (centres undefined)	1	-11	71*	-3	24	11
COc1ccc(N2CCN(S(=O)(=O)c3ccc4c(c3)OCCO4)CC2)cc1	·	·	-9	·	·	·
CCOC(=O)/C(C#N)=C/c1cn(CCC(=O)O)nc1-c1ccc(Cl)cc1	·	·	13	·	·	·
CCOC(=O)N/N=C(\C)c1ccccc1OC(F)F	·	·	6	·	·	·
N#CCCSc1ccccc1NC(=O)c1ccc(S(=O)(=O)N2CCCC2)cc1	-17	-8	41	8	7	8
Cc1ccc(NC2=C/C(=N/S(=O)(=O)c3cccs3)c3ccccc3C2=O)cc1C	·	·	-4	·	·	·
O=S(=O)(c1cccc(Cl)c1Cl)N1CCCCC1	8	-26	19	9	-20	26
CCN(CC)CCN1C(=O)C(=O)/C(=C(/O)c2ccc(OC)cc2)C1c1ccco1 (centres undefined)	15	-8	·	-40	35	8
CCOC(=O)Cc1csc(NC(=O)COc2ccc3ccccc3c2)n1	13	-6	13	-17	-1	6
COCc1cc(Sc2c(Cl)cccc2Cl)nc(-c2ccccc2)n1	-10	-7	-26	-28	88*	7
O=[N+]([O-])/C=C/c1c(OCc2ccccc2)ccc2ccccc12	56*	9	8	-1	-22	-9
Cc1cc(N2CCN(C(=O)c3ccco3)CC2)n2nc(-c3cccc(F)c3)cc2n1	-1	7	-22	-13	-6	-7
Nc1c(C(=O)NCc2ccc(Cl)cc2)sc2nc3c(c(C(F)(F)F)c12)CCC3	-6	6	65*	14	-3	-6
Cc1ccc(OCCCC(=O)Nc2ccc(N3CCOCC3)cc2)c(C)c1	-4	-7	-16	6	-3	7
Clc1ccc(OCc2nc(-c3ccccn3)no2)c(Br)c1	16	36*	·	-27	-14	-36
CCN(CC)C(=O)CSc1nnc(-c2ccccc2)n1N	24	-16	·	-21	-10	15
CCN(Cc1cc2cc(C)ccc2[nH]c1=O)C(=O)c1cccc(OC)c1	90*	17	·	82*	19	-17
CCCn1nc([N+](=O)[O-])c(C(C#N)c2nc3ccccc3s2)c(Cl)c1=O (centres undefined)	51*	1	-10	-13	-7	-1
O=C(Nc1ccon1)c1cccc(C(F)(F)F)c1	·	·	3	·	·	·
Nc1cc(-c2ccc(Br)cc2)nn1S(=O)(=O)c1cccc2nsnc12	-12	-2	14	-6	12	2
COCc1cc(C)nc(N/N=C/c2ccc(Cl)c(Cl)c2)c1C#N	·	·	8	·	·	·
O=C1N(c2ccccc2)C2CS(=O)(=O)CC2N1c1ccc(Br)cc1 (centres undefined)	4	-12	100*	5	-19	12
O=C(Oc1cccc(N2C(=O)CCC2=O)c1)c1ccccc1	18	-6	32	-7	89*	6
